Source: PubChem BioAssay (NCATS)
“And” between values parts separate entries of the source, which are not always exact repeats. Identical values can stand only once. Records with an inconclusive call do not appear. The source made the active and inactive calls. Unless noted, calls follow the shape of the dose curve; as a rule, active = well fitted curve in the direction sought with a large enough effect; inconclusive = small, poorly fitted or top-dose-only effect, or another doubt; inactive = no such curve, though single readings can be large; an effect the other way counts as inactive or inconclusive.

How the values were obtained:
[1] = qHTS for differential inhibitors of proliferation of Plasmodium falciparum line GB4 (AID 1816); settings: Potency: Plasmodium falciparum GB4 proliferation inhibition;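 also: potency is read from the fitted curve at half-maximal effect; parasite growth measured after 72 h incubation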
[2] = molecular target: Flap endonuclease 1 (Homo sapiens) (UniProt P39748); experiment: qHTS Validation Assay for the Inhibitors of Human Flap endonuclease 1 (FEN1) (AID 488816); also: potency is read from the fitted curve at half-maximal effect
Sequence of Flap endonuclease 1 (Homo sapiens) (P39748 whole entry, looked up): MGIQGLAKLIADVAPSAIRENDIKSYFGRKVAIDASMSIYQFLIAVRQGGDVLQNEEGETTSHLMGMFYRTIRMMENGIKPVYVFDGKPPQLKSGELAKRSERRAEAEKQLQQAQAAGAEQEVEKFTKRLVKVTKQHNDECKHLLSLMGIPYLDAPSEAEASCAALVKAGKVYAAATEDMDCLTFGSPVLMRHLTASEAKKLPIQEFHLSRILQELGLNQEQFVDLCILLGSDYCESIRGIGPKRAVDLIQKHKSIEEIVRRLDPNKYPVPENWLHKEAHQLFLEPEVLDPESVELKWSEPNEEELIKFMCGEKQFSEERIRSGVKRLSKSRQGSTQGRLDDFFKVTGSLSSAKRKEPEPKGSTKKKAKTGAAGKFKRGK
How it was run: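 Enzyme reagent 10 nM; cpds pinned; 15 min RT preinc.; substrate 50 nM final; reads t=0 and 15 min; no-enzyme buffer wells as neg. control; normalized data, 4-parameter Hill fit.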

[3] = Cell Viability - Jurkat (AID 426;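 active = dose-dependent loss of cell ATP signal giving a full or clear fitted curve, ranked by lower potency value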;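 also: potency is read from the fitted curve at half-maximal effect; cells exposed to compound for 40 hours at 37 °C before ATP read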); settings: qHTS
How it was run: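 Luminescent ATP read-out (CellTiter-Glo, 20 min at room temperature) after 40 hr compound exposure at 37 °C of Jurkat E6-1 cells, 5000/well. Decreased ATP taken as cytotoxicity; AC50 from standard Hill equation.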

[4] = Cell Viability - H-4-II-E (AID 543);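 also: cells exposed to compound for 40 hours; % is scaled to controls: 0 for no effect and ±100 for the full control effect; nearly all actives have a fitted effect of over 35% in size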
How it was run: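 qHTS, rat hepatoma H-4-II-E, 1500 cells/well; 40 hr compound exposure, 37 °C; CellTiter-Glo ATP luminescence after 20 min RT; AC50 by standard Hill fit.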

[5] = Cell Viability - SH-SY5Y (AID 544);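 also: cells exposed to compound for 40 hours; 0% = DMSO alone and -100% = 100 µM tamoxifen; nearly all actives have a fitted effect of over 55% in size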
How it was run: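 SH-SY5Y, 1500 cells/well, 5 hr pre-incubation 37 °C; cpd 40 hr 37 °C; CellTiter-Glo 20 min RT; luminescence (ATP) read. qHTS concentration-response, Hill fit → AC50. Tamoxifen, doxorubicin as positive controls.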

[6] = Cellular Toxicity (caspase-3) Mesangial (AID 660);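 also: combined caspase 3 and 7 activity read by Caspase-Glo luminescence; cells exposed to compound for 16 h before the caspase read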
How it was run: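 Luminescent Caspase-Glo 3/7 readout (aminoluciferin substrate cleavage, 20 min RT) after 16 h compound exposure at 37 °C of normal human mesangial cells. Signal increase normalized between DMSO basal and 100 uM tamoxifen; Hill-equation AC50.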

[7] = Cell Viability - LYMP2-001 (AID 921);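 also: series mostly up to about 92 µM; 0% = DMSO only and full inhibition = tetraoctylammonium bromide control wells; nearly all actives have a fitted effect of over 70% in size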
How it was run: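 CellTiter-Glo luminescence (intracellular ATP) after 24 hr compound exposure at 37 C, 2500 lymphoblastoid cells/well in complete medium. AC50 fitted with standard Hill equation; tetraoctylammonium bromide positive control.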

[8] = Cell Viability - LYMP2-007 (AID 979);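 also: cells exposed to compound for 24 h before reading; 0% = DMSO only and the negative end = 92 µM tetraoctylammonium bromide; nearly all actives have a fitted effect of over 60% in size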
How it was run: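 qHTS cytotoxicity: 2500 cells/well, 5 hr 37 C settle, compound 24 hr 37 C, CellTiter-Glo 30 min RT, luminescence. Decrease in ATP = toxicity. AC50 by standard Hill equation; tetraoctylammonium bromide positive control.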

[9] = Cell Viability - LYMP2-022 (AID 987);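 also: 0% = DMSO alone and full effect = tetraoctylammonium bromide at 92 µM; nearly all actives have a fitted effect of over 55% in size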
How it was run: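 Luminescent ATP read-out (CellTiter-Glo, 30 min, RT) after 24 hr, 37 C compound exposure of 2500 human lymphoblastoid cells/well in complete medium. Cytotoxicity taken as concentration-dependent ATP loss; AC50 from standard Hill equation.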

[10] = molecular target: Tumor necrosis factor (Homo sapiens) (UniProt P01375); experiment: qHTS assay to identify small molecules that stimulate Tumor Necrosis Factor-alpha (TNF-alpha) secretion (AID 651757; active = well fitted curve in the direction sought with a large enough effect in the signal ratio; the % refers to the signal ratio; also: 0% is about no effect)
Sequence of Tumor necrosis factor (Homo sapiens) (P01375 whole entry, looked up): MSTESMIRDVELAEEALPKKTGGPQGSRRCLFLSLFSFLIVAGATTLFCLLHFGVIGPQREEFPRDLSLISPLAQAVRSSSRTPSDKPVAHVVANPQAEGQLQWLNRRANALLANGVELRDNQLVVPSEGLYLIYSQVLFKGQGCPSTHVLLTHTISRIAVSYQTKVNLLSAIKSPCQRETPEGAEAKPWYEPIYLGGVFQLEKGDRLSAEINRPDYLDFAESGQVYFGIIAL
How it was run: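 THP-1 cells, 3000/well; compound 17 hrs, 37 C; add cryptate/XL665 anti-TNF-alpha antibody pair; 3 hr RT; TR-FRET (HTRF) read of secreted TNF-alpha. Quantitative HTS format.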

[11] = qHTS assay for environmental chemicals that activate the Aryl hydrocarbon Receptor (AhR) signaling pathway (AID 651777); settings: 1A2-DRE human hepatoma cells, luciferase, 24 h; activation: stronger effect = higher value; also: % of control where 0% means no effect; nearly all actives have a fitted effect of over 15% in size
How it was run: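 Induction of CYP1A2 transcription through AhR is detected by luciferase in 1A2-DRE hepatoma cells. Compounds or DMSO act for 24 hr at 37 C before a 30 min One-Glo step at room temperature.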

[12] = qHTS assay for small molecule agonists of the antioxidant response element (ARE) signaling pathway measured by Nrf2-dependant transcriptional activity (AID 720636; active = well fitted curve in the direction sought with a large enough effect in the repeat runs; an effect the other way counts as inactive or inconclusive; also: % of control where 0% means no effect)
How it was run: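 We exposed ARE-luc HepG2 cells, seeded in assay medium with 1% dialyzed FBS and allowed 6 hr to adhere, to test compounds overnight (16 hr, 37 C) before measuring luciferase with ONE-Glo.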

[13] = MultiTox-Fluor Cytotoxicity Assay - LYMP1-002 - Dead Cells (AID 960); also: nearly all actives have a fitted effect of over 60% in size; also: potency is read from the fitted curve at half-maximal effect
How it was run: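 Readout: fluorescence at 485/520 from cell-impermeant bis-AAF-R110 cleaved by proteases leaking from damaged cells. LYMP1-002 lymphoblastoid line, 16 hr compound treatment at 37 C, concentration-response in qHTS format; Hill-equation AC50 values.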

[14] = molecular target: Ubiquitin carboxyl-terminal hydrolase 1 (Homo sapiens) (UniProt O94782); experiment: Inhibitors of USP1/UAF1: Pilot qHTS (AID 504865); also: nearly all actives have a fitted effect of over 35% in size; also: potency is read from the fitted curve at half-maximal effect
Sequence of Ubiquitin carboxyl-terminal hydrolase 1 (Homo sapiens) (O94782 whole entry, looked up): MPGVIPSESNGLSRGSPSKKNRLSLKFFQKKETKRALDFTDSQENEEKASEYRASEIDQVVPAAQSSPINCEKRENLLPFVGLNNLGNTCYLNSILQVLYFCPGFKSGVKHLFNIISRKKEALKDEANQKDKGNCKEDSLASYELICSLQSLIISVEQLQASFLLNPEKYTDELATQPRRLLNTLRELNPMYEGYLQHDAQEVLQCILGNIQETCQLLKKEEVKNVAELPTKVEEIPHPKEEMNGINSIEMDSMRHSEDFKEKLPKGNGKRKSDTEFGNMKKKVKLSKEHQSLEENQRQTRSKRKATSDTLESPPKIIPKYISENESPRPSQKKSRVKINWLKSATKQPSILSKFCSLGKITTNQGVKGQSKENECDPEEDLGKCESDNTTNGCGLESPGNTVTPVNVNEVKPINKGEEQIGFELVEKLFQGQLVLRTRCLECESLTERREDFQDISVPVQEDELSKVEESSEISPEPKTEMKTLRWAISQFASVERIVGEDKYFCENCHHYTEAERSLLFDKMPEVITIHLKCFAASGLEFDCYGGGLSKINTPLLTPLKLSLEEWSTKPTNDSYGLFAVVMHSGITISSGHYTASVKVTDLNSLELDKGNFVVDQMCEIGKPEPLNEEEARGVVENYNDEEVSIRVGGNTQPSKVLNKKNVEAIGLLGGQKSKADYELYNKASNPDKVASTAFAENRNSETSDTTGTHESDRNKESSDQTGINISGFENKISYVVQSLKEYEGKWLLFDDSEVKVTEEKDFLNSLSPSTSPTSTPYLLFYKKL
How it was run: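 1nM USP1/UAF1 + cpd, 15 min RT; start w/ Ub-Rho 150nM final; kinetic FL 480/540 nm, 6 reads q60 s. Buffer 50mM HEPES pH 7.8, 0.5mM EDTA, 1mM TCEP, 0.01% Tween-20, 0.1 mg/ml BSA.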

[15] = qHTS assay for small molecule activators of the p53 signaling pathway (AID 651743; active = well fitted activation curve with a large enough effect in the signal ratio, not every such curve was filed as active; the % refers to the signal ratio; also: potency is read from the fitted curve at half-maximal effect; as to activation: series mostly up to about 92 µM; % of control where 0% means no effect); settings: HCT-116 p53RE-bla, beta-lactamase FRET ratio, 16 h; activation: stronger effect = higher value
How it was run: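 Reporter: beta-lactamase driven by p53 response elements, stably integrated in HCT-116 cells. Cells seeded at 4,000/well, 5 h preincubation, compound (DMSO) 16 h at 37 C; B/G FRET substrate 2 h RT; fluorescence intensity read.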

[16] = molecular target: Mitogen-activated protein kinase 10 (Mus musculus) (UniProt Q61831); experiment: JNK3 AlphaScreen Assay (AID 530; active = well fitted curve in either direction with a large enough effect, not every such curve was filed as active;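 also: kinase came from lysate of stimulated human HepG2 cells; signal reports phosphorylation of biotinylated GST-cJun 1-79 at Ser73 with 10 µM ATP; series mostly up to about 57 µM; % is scaled to controls: 0 for no effect and ±100 for the full control effect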)
How it was run: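 HepG2 lysate (IL-1b/TNFa pre-activated) + biotin-GST-cJun 1-79 + anti-pSer73 cJun; cpd titration, 15 min RT; ATP 10 uM start; Tris pH 7.6, MgCl2, DTT, vanadate; beads in EDTA buffer; AlphaScreen.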

[17] = Cell Viability - LYMP2-014 (AID 983);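 also: series mostly up to about 92 µM; plate controls were DMSO only for no effect and 92 µM tetraoctylammonium bromide for full effect; nearly all actives have a fitted effect of over 50% in size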
How it was run: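 2500 cells/well, 5 hr 37 C; cpd 24 hr 37 C, complete medium; CellTiter-Glo 30 min RT, luminescence; ATP loss = toxicity; AC50 via Hill eqn; tetraoctylammonium bromide positive control.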

[18] = Cell Viability - LYMP2-016 (AID 984);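 also: cells exposed to compound for 24 hours at 37 °C; % is scaled to controls: 0 for no effect and ±100 for the full control effect; nearly all actives have a fitted effect of over 55% in size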
How it was run: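 qHTS, 1536-well: 2500 LYMP2-016 cells/well, 5 hr 37 C, compound added, 24 hr 37 C, CellTiter-Glo 30 min RT, luminescence. Tetraoctylammonium bromide positive control. AC50 via Hill fit.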

[19] = molecular target: Voltage-gated inwardly rectifying potassium channel KCNH2 (Homo sapiens) (UniProt Q12809); experiment: qHTS Assay for Small Molecule Inhibitors of the Human hERG Channel Activity (AID 588834);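 also: lower thallium flux fluorescence means stronger hERG block; nearly all actives have a fitted effect of over 50% in size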; also: potency is read from the fitted curve at half-maximal effect
Sequence of Voltage-gated inwardly rectifying potassium channel KCNH2 (Homo sapiens) (Q12809 whole entry, looked up): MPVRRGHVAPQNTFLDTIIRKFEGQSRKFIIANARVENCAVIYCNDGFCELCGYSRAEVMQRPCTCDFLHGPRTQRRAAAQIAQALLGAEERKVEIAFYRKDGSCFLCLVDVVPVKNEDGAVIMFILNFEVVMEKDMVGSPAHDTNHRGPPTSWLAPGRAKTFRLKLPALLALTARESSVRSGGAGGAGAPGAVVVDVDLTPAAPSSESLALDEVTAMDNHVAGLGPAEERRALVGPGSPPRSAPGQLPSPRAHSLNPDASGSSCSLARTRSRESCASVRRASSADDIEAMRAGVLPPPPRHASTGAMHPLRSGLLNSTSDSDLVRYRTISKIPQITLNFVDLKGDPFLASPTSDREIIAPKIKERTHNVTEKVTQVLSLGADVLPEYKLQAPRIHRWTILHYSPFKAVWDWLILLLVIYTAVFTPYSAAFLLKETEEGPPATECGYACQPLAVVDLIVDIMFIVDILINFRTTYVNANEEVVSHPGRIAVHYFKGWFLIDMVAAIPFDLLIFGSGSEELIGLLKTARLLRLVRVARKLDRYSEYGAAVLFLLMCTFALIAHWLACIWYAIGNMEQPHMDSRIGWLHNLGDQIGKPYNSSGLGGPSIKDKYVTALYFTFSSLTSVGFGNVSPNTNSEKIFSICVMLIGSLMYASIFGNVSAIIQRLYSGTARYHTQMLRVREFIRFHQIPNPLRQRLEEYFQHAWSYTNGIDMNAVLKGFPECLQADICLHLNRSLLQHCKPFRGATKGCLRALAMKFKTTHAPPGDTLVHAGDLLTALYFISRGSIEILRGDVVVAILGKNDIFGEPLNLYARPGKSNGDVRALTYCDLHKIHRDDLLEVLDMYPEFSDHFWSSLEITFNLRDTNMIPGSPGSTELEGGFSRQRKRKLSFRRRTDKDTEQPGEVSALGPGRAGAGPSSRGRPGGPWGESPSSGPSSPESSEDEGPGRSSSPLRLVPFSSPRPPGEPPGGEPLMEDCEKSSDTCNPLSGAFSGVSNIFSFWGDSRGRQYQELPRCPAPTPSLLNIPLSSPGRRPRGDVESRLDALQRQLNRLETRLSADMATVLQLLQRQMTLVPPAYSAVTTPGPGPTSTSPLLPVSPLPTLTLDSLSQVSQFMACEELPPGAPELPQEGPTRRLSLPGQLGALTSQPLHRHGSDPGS
How it was run: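 Thallium-flux (FluxOR) read-out on FDSS: fluorescence read 10 s before and 2 min after stimulation buffer. hERG-BacMam-transduced U2OS cells, compound exposure about 10 min. AC50 by standard Hill equation.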

[20] = Nrf2 qHTS screen for inhibitors: Validation (AID 493153; active = well fitted inhibition curve with a large enough effect in the main read-out, with a control signal flat, not every such curve was filed as active; also: potency is read from the fitted curve at half-maximal effect); settings: Potency: luciferase luminescence; viability change: measured here: cytotoxicity max response
How it was run: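 Concentration-response test in A549 ARE_Fluc reporter cells (5% FBS OPTI-MEM), compound exposure 18-24 h at 37°C, 5% CO2. Cell viability measured first by CellTiter-Fluor fluorescence; ARE-driven luciferase luminescence then measured as Nrf2 activity.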

CN1C2CCC1CC(OC(=O)C(CO)c1ccccc1)C2 (stereo unspecified)
active: Potency [1] 8.91 µM

N#C/C(=C\c1ccc(O)c(O)c1)C(=O)NCCCNC(=O)/C(C#N)=C/c1ccc(O)c(O)c1
active: Potency [1] 2.24 µM | Potency [2] 0.67 µM

CC(C)COC(=O)c1ccccc1C(=O)OCC(C)C
inactive: Potency [3] > 92 µM | outcome [4] | outcome [5] | outcome [6] | outcome [7] | outcome [8] | outcome [9] | outcome [10] | activation [11] 0.543% | Potency [12]

CCCCCCCCCC[Si](C)(C)CCC(=O)NC(Cc1ccc(C)cc1)c1ccccc1 (stereo unspecified)
active: Potency [1] 2.24 µM

Oc1ccccc1O
active: Potency [13] 20 µM | Potency [2] 5.97 µM

Nc1nc(N)c2nc(CNc3ccc(C(=O)NC(CCC(=O)O)C(=O)O)cc3)cnc2n1 (stereo unspecified)
active: Potency [15] 0.1 µM
inactive: Potency [14]

COc1cc([C@@H]2c3cc4c(cc3[C@H](O)C3COC(=O)[C@@H]32)OCO4)cc(OC)c1OC (stereo partly specified)
active: Potency [1] 12.6 µM
inactive: Potency [14]

Oc1ccccc1Cl
inactive: Potency [3] > 92 µM | outcome [16] | outcome [4] | outcome [5] | outcome [6] | outcome [7] | Potency [13] | outcome [8] | outcome [17] | outcome [18] | outcome [9] | Potency [19] | activation [15] -5.71% | outcome [10] | activation [11] 0.249% | Potency [12]

COC1=CC(=O)OC(CCc2ccc3c(c2)OCO3)C1 (stereo unspecified)
inactive: outcome [16] | outcome [6] | Potency [13] | outcome [17] | outcome [18] | Potency [19] | activation [15] -6.75% | outcome [10] | activation [11] 9.51% | Potency [12]

Cn1ccnc1
inactive: Potency [2]

CCOC(=O)c1ccccc1N
inactive: Potency [3] > 92 µM | outcome [16] | outcome [4] | outcome [5] | outcome [6] | outcome [7] | Potency [13] | outcome [8] | outcome [17] | outcome [18] | outcome [9] | Potency [19] | outcome [10] | activation [11] 1.49% | Potency [12]

Nc1nc2ccc(Cl)cc2c2nc(-c3ccco3)nn12
11.1%: viability change [20]
inactive: Potency [20]

CN1[C@@H](CC(=O)c2ccccc2)CCC[C@H]1C[C@H](O)c1ccccc1
active: Potency [1] 10 µM | Potency [19] 4.47 µM
inactive: Potency [2]

O=c1oc(Cl)c(Cl)c2ccccc12
active: Potency [14] 12.6 µM

O=C(O)CNC(=O)C(CS)Cc1ccccc1 (stereo unspecified)
inactive: Potency [14]

c1ccc(Nc2ccc3ccccc3c2)cc1
inactive: outcome [16] | outcome [7] | outcome [8] | outcome [17] | outcome [18] | outcome [9] | activation [15] -2.23% and -2.96%
active: Potency [19] 25.1 µM

Brc1c(Br)c(Br)c2n[nH]nc2c1Br
active: Potency [20] 18.4 µM | Potency [14] 56.2 µM
inactive: Potency [2]
-14.6%: viability change [20]

CC(=O)/C=C/c1ccccc1
inactive: Potency [3] > 92 µM | outcome [16] | outcome [4] | outcome [5] | outcome [6] | outcome [7] | Potency [13] | outcome [8] | outcome [17] | outcome [18] | outcome [9] | Potency [19] | outcome [10] | activation [11] -0.449% | Potency [12]

c1ccc2c(c1)-c1cccc3cccc-2c13
inactive: Potency [3] > 92 µM | outcome [4] | outcome [5] | outcome [6] | outcome [7] | Potency [13] | outcome [8] | outcome [17] | outcome [18] | outcome [9] | activation [15] 5.47% and -0.395% | outcome [10] | Potency [12]

Nc1nc2[nH]c(=O)cnc2c(=O)[nH]1
inactive: Potency [20]
-3.53%: viability change [20]
